# Results from PubChem BioAssay (Tox21).
# Records with an inconclusive call do not appear. A call without a number means that no potency is given here. Where a structure was tested more than once in an assay, its records may differ in their call. Activity calls are given as the source filed them. Unless noted, calls follow the shape of the dose curve; as a rule, active = well fitted curve in the direction sought with a large enough effect in the repeat runs; inconclusive = weak or mixed curves; inactive = no such curve, though single readings can be large; an effect the other way counts as inactive or inconclusive.
# Assays:
# [1] = qHTS assay to identify small molecule antagonists of the androgen receptor (AR) signaling pathway using the MDA cell line in the presence of 0.5 nM R1881 - cell viability counter screen (AID 1259242); also: nearly all actives have a fitted effect of over 45% in size
# Outline: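 Fluorescence from CellTiter-Fluor, which reports protease activity of live cells, was read 30 min after reagent addition to MDA-kb2 cells that had been incubated 16 hr with compound and 0.5 nM R1881.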
# [2] = target: Estrogen receptor (Homo sapiens) (UniProt P03372); assay: qHTS assay to identify small molecule antagonists of the estrogen receptor alpha (ER-alpha) signaling pathway using the BG1 cell line in the presence of 0.1 nM 17-beta-estradiol (AID 1259244); also: nearly all actives have a fitted effect of over 50% in size
# Outline: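 Quantitative high-throughput screen in VM7Luc4E2 cells: compound plus 0.1 nM E2 (final), 22 h, 37C, 5% CO2; ONE-Glo added, 30 min room temperature, luminescence measured.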
# [3] = qHTS assay to identify small molecule HDAC inhibitors (AID 1259364); also: top concentration of the series differs between compounds; nearly all actives have a fitted effect of over 45% in size
# Outline: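 Endogenous HDAC class I/II activity was measured in wild-type HCT-116 cells by HDAC-Glo luminescence after 2 h compound treatment.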
# [4] = qHTS assay to identify small molecule HDAC inhibitors - cell viability counter screen (AID 1259365); also: series mostly up to about 92 µM; nearly all actives have a fitted effect of over 50% in size
# Outline: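 HCT-116 (wild type), 1,500 cells/well, overnight 37C/5% CO2; compound in DMSO 2hr; CellTiter-Glo 30min RT; luminescence read.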
# [5] = qHTS assay to identify small molecule agonists of the sonic hedgehog signaling (Shh) pathway - cell viability counter screen (AID 1259366); also: nearly all actives have a fitted effect of over 50% in size; also: potency is read from the fitted curve at half-maximal effect
# Outline: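 CellTiter-Fluor fluorescence read-out, 1 hr at 37C, added after 23hr compound exposure. Cells: 3T3 Gli1-Luc, an NIH/3T3 clone with stably integrated Gli1-Luc reporter, plated 4hr before compound.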
# [6] = qHTS assay to identify small molecule antagonists of the sonic hedgehog signaling (Shh) pathway - cell viability counter screen (AID 1259367); also: nearly all actives have a fitted effect of over 55% in size; also: potency is read from the fitted curve at half-maximal effect
# Outline: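 Seed 3T3 Gli1-Luc cells at 2,000 per well; incubate 4 hr; add compound in DMSO, then conditioned medium; incubate at 37C with 5% CO2; add CellTiter-Fluor after 23 hr; read fluorescence 1 hr later.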
# [7] = qHTS assay to identify small molecule agonists of the sonic hedgehog signaling (Shh) pathway (AID 1259368; calls by dose curve;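 also: NIH/3T3-derived 3T3Gli1-Luc cells carrying a stable Gli1-driven firefly luciferase reporter; series mostly up to about 92 µM; nearly all actives have a fitted effect of over 15% in size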)
# Outline: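 Luminescent signal was taken as a measure of Gli1-controlled luciferase expression in stably transfected NIH/3T3-derived cells that had been treated for 24 hr with compounds delivered in DMSO.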
# [8] = qHTS assay to identify small molecule antagonists of the sonic hedgehog signaling (Shh) pathway (AID 1259369; calls by dose curve; also: nearly all actives have a fitted effect of over 45% in size)
# Outline: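 Screening used 3T3Gli1-Luc cells at 2,000 per well, compounds delivered in DMSO, and conditioned medium as agonist stimulus; plates incubated 24hr at 37 C and 5% CO2 before a 30min luciferase step.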
# [9] = qHTS assay to identify small molecule phospholipidosis (PLD) inducers (AID 1259344; active = well fitted curve in the direction sought with a large enough effect; an effect the other way counts as inactive or inconclusive)
# Outline: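 Quantitative HTS in HepG2: compound plus LipidTOX Red dye for 24 h, paraformaldehyde fixation with Hoechst 33342, widefield high-content imaging; amiodarone as positive and DMSO as negative control.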
# Estrogen receptor (Homo sapiens), sequence (P03372 whole entry, looked up): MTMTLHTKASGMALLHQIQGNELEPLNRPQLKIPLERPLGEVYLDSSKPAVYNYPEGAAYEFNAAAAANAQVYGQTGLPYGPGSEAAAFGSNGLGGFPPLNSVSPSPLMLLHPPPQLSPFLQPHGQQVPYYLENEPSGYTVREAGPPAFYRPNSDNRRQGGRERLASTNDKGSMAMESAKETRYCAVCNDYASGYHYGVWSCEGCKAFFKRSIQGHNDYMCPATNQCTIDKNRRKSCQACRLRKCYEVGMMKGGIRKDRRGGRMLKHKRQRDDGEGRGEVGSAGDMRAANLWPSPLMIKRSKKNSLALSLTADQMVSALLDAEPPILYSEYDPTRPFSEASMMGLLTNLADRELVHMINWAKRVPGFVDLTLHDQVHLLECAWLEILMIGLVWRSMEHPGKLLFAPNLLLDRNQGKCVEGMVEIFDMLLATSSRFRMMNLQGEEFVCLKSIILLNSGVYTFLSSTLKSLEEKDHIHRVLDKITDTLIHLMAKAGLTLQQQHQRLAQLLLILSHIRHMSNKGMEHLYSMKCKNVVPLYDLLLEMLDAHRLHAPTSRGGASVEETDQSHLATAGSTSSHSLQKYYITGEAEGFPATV
structure (smiles),measurement,setting,value
CCN[C@@H](C)Cc1cccc(C(F)(F)F)c1,Potency,[1],inactive
same,Potency,[2],inactive
same,Potency,[3],inactive
same,outcome,[4],inactive
same,Potency,[5],inactive
same,Potency,[6],inactive
same,outcome,[7],inactive
same,Potency,[8],inactive
Clc1nc(Cl)nc(Nc2ccccc2Cl)n1,Potency,[1],inactive
same,Potency,[2],inactive
same,Potency,[3],inactive
same,outcome,[4],inactive
same,Potency,[6],inactive
same,outcome,[7],inactive
CC(Cc1ccccc1)NCCn1cnc2c1c(=O)n(C)c(=O)n2C (stereo not drawn),Potency,[1],inactive
same,Potency,[2],inactive
same,Potency,[3],inactive
same,outcome,[4],inactive
same,outcome,[7],inactive
O=P(O)(O)c1ccccc1,Potency,[1],inactive
same,Potency,[2],inactive
same,Potency,[3],inactive
same,outcome,[4],inactive
same,Potency,[5],inactive
same,Potency,[6],inactive
same,outcome,[7],inactive
same,Potency,[8],inactive
CN=CNc1ccc(C)cc1C,Potency,[1],inactive
same,Potency,[2],inactive
same,Potency,[3],inactive
same,outcome,[4],inactive
same,Potency,[5],inactive
same,Potency,[6],inactive
same,outcome,[7],inactive
same,Potency,[8],inactive
C#CCOC(=O)/C=C(C)/C=C/CC(C)CCCC(C)C (stereo not drawn),Potency,[1],inactive
same,Potency,[2],inactive
same,Potency,[3],inactive
same,outcome,[4],inactive
same,Potency,[5],inactive
same,Potency,[6],inactive
same,outcome,[7],inactive
same,Potency,[8],inactive
CCCC[N+](=O)[O-],Potency,[1],inactive
same,Potency,[2],inactive
same,Potency,[3],inactive
same,outcome,[4],inactive
same,Potency,[6],inactive
same,outcome,[7],inactive
same,Potency,[8],inactive
C=CCC1(C(C)CC)C(=O)NC(=O)NC1=O (stereo not drawn),Potency,[1],inactive
same,Potency,[2],inactive
same,Potency,[3],inactive
same,outcome,[4],inactive
same,Potency,[5],inactive
same,Potency,[6],inactive
same,outcome,[7],inactive
same,Potency,[8],inactive
Cc1ccc(Cl)c(O)c1,Potency,[1],inactive
same,Potency,[2],inactive
same,Potency,[3],inactive
same,outcome,[4],inactive
same,Potency,[5],inactive
same,outcome,[7],inactive
CS(=O)(=O)c1ccc(C(=O)C2C(=O)CCCC2=O)c(Cl)c1COCC(F)(F)F,Potency,[1],inactive
same,Potency,[2],inactive
same,Potency,[3],inactive
same,outcome,[4],inactive
same,Potency,[5],inactive
same,Potency,[6],inactive
same,outcome,[7],inactive
same,Potency,[8],inactive
ClCOCCl,Potency,[1],inactive
same,Potency,[2],inactive
same,Potency,[3],inactive
same,outcome,[4],inactive
same,Potency,[6],inactive
same,outcome,[7],inactive
same,Potency,[8],inactive
N#CN,Potency,[1],inactive
same,Potency,[2],inactive
same,Potency,[3],inactive
same,outcome,[4],inactive
same,Potency,[6],inactive
same,outcome,[7],inactive
same,Potency,[8],inactive
Cc1cc(OC(=O)N(C)C)nn1C(=O)N(C)C,Potency,[1],inactive
same,Potency,[2],inactive
same,Potency,[3],inactive
same,outcome,[4],inactive
same,Potency,[6],inactive
same,outcome,[7],inactive
same,Potency,[8],inactive
CC(C)(O)C(Cl)(Cl)Cl,Potency,[1],inactive
same,Potency,[2],inactive
same,Potency,[3],inactive
same,outcome,[4],inactive
same,Potency,[5],inactive
same,outcome,[7],inactive
same,Potency,[8],inactive
CCCCCCCC(=O)Cl,Potency,[1],inactive
same,Potency,[2],inactive
same,Potency,[3],inactive
same,outcome,[4],inactive
same,Potency,[5],inactive
same,outcome,[7],inactive
same,Potency,[8],inactive
O=C1CC(=O)NC(=O)N1,Potency,[1],inactive
same,Potency,[2],inactive
same,Potency,[3],inactive
same,outcome,[4],inactive
same,Potency,[5],inactive
same,Potency,[6],inactive
same,outcome,[7],inactive
same,Potency,[8],inactive
C/C=C/CC#N,Potency,[1],inactive
same,Potency,[2],inactive
same,Potency,[3],inactive
same,outcome,[4],inactive
same,Potency,[6],inactive
same,outcome,[7],inactive
same,Potency,[8],inactive
C=C1CC[C@@]2(O)[C@H]3Cc4ccc(O)c5c4[C@@]2(CCN3CC2CC2)[C@H]1O5,Potency,[1],inactive
same,Potency,[9],inactive
same,outcome,[4],inactive
same,Potency,[6],inactive
same,outcome,[7],inactive
same,Potency,[8],inactive
N[C@@H](Cc1ccc(Oc2cc(I)c(O)c(I)c2)c(I)c1)C(=O)O,Potency,[1],inactive
same,Potency,[9],inactive
same,Potency,[3],inactive
same,outcome,[4],inactive
same,Potency,[5],inactive
same,Potency,[6],inactive
same,outcome,[7],inactive
same,Potency,[8],inactive
ClCC1CO1 (stereo not drawn),Potency,[1],inactive
same,Potency,[9],inactive
same,outcome,[4],inactive
same,Potency,[5],inactive
same,Potency,[6],inactive
same,outcome,[7],inactive
same,Potency,[8],inactive
Brc1c(Br)c(Br)c(Br)c(Br)c1Br,"viability change, negative = cytotoxic",[1],7.8% [at 8.39 µM] (inactive)
same,"activity change, negative = inhibition",[2],3.5% [at 8.39 µM] (inactive)
same,"activity change, negative = inhibition",[3],4.51% [at 8.39 µM] (inactive)
same,"viability change, negative = cytotoxic",[5],2.28% [at 8.39 µM] (inactive)
same,"viability change, negative = cytotoxic",[6],1.61% [at 8.39 µM] (inactive)
same,activity change,[7],-2.81% [at 8.39 µM] (inactive)
same,"activity change, negative = inhibition",[8],-28% [at 8.39 µM] (inactive)
C=CC1(C)OC(=O)N(c2cc(Cl)cc(Cl)c2)C1=O (stereo not drawn),Potency,[1],inactive
same,Potency,[2],inactive
same,outcome,[4],inactive
same,Potency,[5],inactive
same,Potency,[6],54.2 µM (active) and inactive
same,outcome,[7],inactive
C1CN2CCC1CC2,Potency,[1],inactive
same,Potency,[2],inactive
same,outcome,[4],inactive
same,Potency,[5],inactive
same,Potency,[6],inactive
same,outcome,[7],inactive
same,Potency,[8],inactive
BrCC1CO1 (stereo not drawn),Potency,[1],inactive
same,Potency,[2],inactive
same,Potency,[3],inactive
same,Potency,[6],inactive
same,outcome,[7],inactive
same,Potency,[8],inactive
CC(C)NCC(O)c1ccc([N+](=O)[O-])cc1 (stereo not drawn),Potency,[1],inactive
same,Potency,[9],inactive
same,Potency,[3],inactive
same,outcome,[4],inactive
same,Potency,[5],inactive
same,Potency,[6],inactive
same,outcome,[7],inactive
Cn1c(N)nc2c3cccnc3ccc21,Potency,[1],inactive
same,Potency,[2],inactive
same,Potency,[3],inactive
same,Potency,[5],26 µM (active)
same,Potency,[6],26 µM (active)
same,outcome,[7],inactive
O=[N+]([O-])CCO,Potency,[1],inactive
same,Potency,[2],inactive
same,Potency,[3],inactive
same,Potency,[5],inactive
same,Potency,[6],inactive
same,outcome,[7],inactive
C=C(C)[C@H]1CN[C@H](C(=O)O)[C@H]1CC(=O)O,Potency,[1],inactive
same,Potency,[2],inactive
same,Potency,[3],inactive
same,Potency,[5],inactive
same,Potency,[6],inactive
same,outcome,[7],inactive
same,Potency,[8],inactive
CN(CCO)CCO,Potency,[1],inactive
same,Potency,[2],inactive
same,Potency,[3],inactive
same,Potency,[5],inactive
same,Potency,[6],inactive
same,outcome,[7],inactive
same,Potency,[8],inactive
CCN(CCO)CCn1c(Cc2ccccc2)nc2c1c(=O)n(C)c(=O)n2C,Potency,[1],inactive
same,Potency,[2],inactive
same,Potency,[3],inactive
same,Potency,[5],inactive
same,Potency,[6],inactive
same,outcome,[7],inactive
same,Potency,[8],inactive
CC(C)(C)C(=O)Cl,Potency,[1],inactive
same,Potency,[2],inactive
same,outcome,[4],inactive
same,Potency,[5],inactive
same,outcome,[7],inactive
same,Potency,[8],inactive
O=C(NC(O)C(Cl)(Cl)Cl)NC(O)C(Cl)(Cl)Cl (stereo not drawn),Potency,[1],inactive
same,Potency,[9],inactive
same,Potency,[3],inactive
same,outcome,[4],inactive
same,Potency,[5],inactive
same,Potency,[6],inactive
same,outcome,[7],inactive
same,Potency,[8],inactive
